Data published in PubChem BioAssay AID1159580 (chemical genetic matrix, 2015).
Values joined by “and” are separate entries in the source; they are usually repeats but may differ in a detail not shown here. Identical values can stand only once. About 2,000 (36%) of roughly 5,500 compounds were called active. Another 18% or so got no clear call; they are omitted. Cut-off read from the data, not from the text of the source: active = normalized growth mostly below about 0.91 (no sharp cut-off); inconclusive = no clear call, values can overlap the other calls; inactive = mostly above about 0.92. The list shows a part of the results.

Experiment: chemical genetic growth profiling, strain panel (AID 1159580);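 note: tested at 20 µM; growth read once vehicle control cultures reached saturation at 30 °C; 1 = growth at the plate median or of vehicle wells; lower values mean less growth of the strain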
Settings: growth OD
[1] = S. cerevisiae deletion strains, locus YHR030C, strain SLT2, hits give low values
[2] = S. cerevisiae deletion strains, locus YHR079C, strain IRE1, hits give low values
[3] = S. cerevisiae deletion strains, locus YJL095W, strain BCK1, hits give low values
[4] = S. cerevisiae deletion strains, locus YJR066W, strain TOR1, hits give low values
[5] = S. cerevisiae deletion strains, locus YLR113W, strain HOG1, hits give low values
[6] = S. cerevisiae deletion strains, locus YNL183C, strain NPR1, hits give low values
[7] = S. cerevisiae deletion strains, locus YOR231W, strain MKK1, hits give low values
[8] = S. cerevisiae deletion strains, locus YPL256C, strain CLN2, hits give low values

Measured: normalized growth

CC(C)c1c(CN(C)C(C)Cc2ccccc2)n(C)n(-c2ccccc2)c1=O (centres undefined)
inactive: [1] 0.997 | [2] 1.01 | [3] 0.992 | [4] 0.938 | [5] 1.01 | [6] 0.935 | [7] 1 | [8] 0.971

C/C1=C\CCC(=O)C2CC(C)(C)C2CC1 (centres undefined)
inactive: S. cerevisiae deletion strains, locus YBR021W, strain FUR4, hits give low values 0.997 | S. cerevisiae deletion strains, locus YBR229C, strain ROT2, hits give low values 1.02 | S. cerevisiae deletion strains, locus YCL029C, strain bik1, hits give low values 1.03 | S. cerevisiae deletion strains, locus YDL035C, strain GPR1, hits give low values 0.999 | S. cerevisiae deletion strains, locus YDL074C, strain BRE1, hits give low values 1.02 | S. cerevisiae deletion strains, locus YDL101C, strain DUN1, hits give low values 1.03 | S. cerevisiae deletion strains, locus YDL134C, strain PPH21, hits give low values 1.04 | S. cerevisiae deletion strains, locus YDL185W, strain tfp1, hits give low values 1.03 | S. cerevisiae deletion strains, locus YDL192W, strain arf1, hits give low values 1.01 | S. cerevisiae deletion strains, locus YDR101C, strain arx1, hits give low values 1 | S. cerevisiae deletion strains, locus YDR162C, strain NBP2, hits give low values 1.03 | S. cerevisiae deletion strains, locus YDR318W, strain mcm21, hits give low values 1.03 | S. cerevisiae deletion strains, locus YDR388W, hits give low values 1.03 | S. cerevisiae deletion strains, locus YDR502C, strain sam2, hits give low values 1.03 | S. cerevisiae deletion strains, locus YEL061C, strain CIN8, hits give low values 1.02 | S. cerevisiae deletion strains, locus YER110C, hits give low values 1.04 | S. cerevisiae deletion strains, locus YER155C, strain BEM2, hits give low values 1.01 | S. cerevisiae deletion strains, locus YER167W, strain BCK2, hits give low values 1.01 | S. cerevisiae deletion strains, locus YGL078C, strain dbp3, hits give low values 1.02 | S. cerevisiae deletion strains, locus YGL086W, strain mad1, hits give low values 1.02 | S. cerevisiae deletion strains, locus YGL248W, strain PDE1, hits give low values 1.03 | S. cerevisiae deletion strains, locus YGR135W, strain pre9, hits give low values 1.07 | S. cerevisiae deletion strains, locus YGR252W, strain gcn5, hits give low values 1 | [1] 1.02 and 1.01 | S. cerevisiae deletion strains, locus YHR079C, strain IRE1 (second series), hits give low values 1.02 | [2] 1.01 | S. cerevisiae deletion strains, locus YHR094C, strain hxt1, hits give low values 1.02 | S. cerevisiae deletion strains, locus YHR129C, strain ARP1, hits give low values 1.01 | S. cerevisiae deletion strains, locus YHR200W, strain rpn10, hits give low values 1.03 | S. cerevisiae deletion strains, locus YIL066C, strain RNR3, hits give low values 1.02 | S. cerevisiae deletion strains, locus YIL073C, strain SPO22, hits give low values 1.08 | S. cerevisiae deletion strains, locus YIL125W, strain kgd1, hits give low values 1.02 | S. cerevisiae deletion strains, locus YIR030C, strain dcg1, hits give low values 1.02 | [3] 1.07 and 1.02 | S. cerevisiae deletion strains, locus YJL134W, strain LCB3, hits give low values 1.02 | S. cerevisiae deletion strains, locus YJL168C, strain set2, hits give low values 1.02 | S. cerevisiae deletion strains, locus YJL187C, strain SWE1 (second series), hits give low values 1.04 | S. cerevisiae deletion strains, locus YJR043C, strain POL32, hits give low values 1.01 | [4] 0.954 | S. cerevisiae deletion strains, locus YKL009W, strain mrt4, hits give low values 0.982 | S. cerevisiae deletion strains, locus YKL068W, hits give low values 1.02 | S. cerevisiae deletion strains, locus YKL085W, strain MDH1 (second series), hits give low values 1.01 | S. cerevisiae deletion strains, locus YKL085W, strain MDH1, hits give low values 1.01 | S. cerevisiae deletion strains, locus YKL190W, strain CNB1, hits give low values 1.01 | S. cerevisiae deletion strains, locus YKR001C, strain vps1, hits give low values 1.04 | S. cerevisiae deletion strains, locus YLR039C, strain RIC1, hits give low values 1.09 | S. cerevisiae deletion strains, locus YLR058C, strain SHM2, hits give low values 1.02 | S. cerevisiae deletion strains, locus YLR102C, strain apc9, hits give low values 1.02 | [5] 1.03 | S. cerevisiae deletion strains, locus YLR262C, strain YPT6, hits give low values 1.1 | S. cerevisiae deletion strains, locus YLR268W, strain sec22, hits give low values 1.01 | S. cerevisiae deletion strains, locus YLR342W, strain FKS1 (second series), hits give low values 1.03 | S. cerevisiae deletion strains, locus YLR371W, strain rom2, hits give low values 1.04 | S. cerevisiae deletion strains, locus YLR418C, strain cdc73, hits give low values 1.04 | S. cerevisiae deletion strains, locus YML016C, strain PPZ1, hits give low values 1.03 | S. cerevisiae deletion strains, locus YML032C, strain rad52, hits give low values 1.02 | S. cerevisiae deletion strains, locus YML124C, strain tub3, hits give low values 1.02 | S. cerevisiae deletion strains, locus YMR078C, strain ctf18, hits give low values 1.02 | S. cerevisiae deletion strains, locus YMR223W, strain ubp8, hits give low values 1.01 | S. cerevisiae deletion strains, locus YMR307W, strain GAS1, hits give low values 1.09 | S. cerevisiae deletion strains, locus YNL067W, strain RPL9B, hits give low values 1.03 | [6] 0.954 | S. cerevisiae deletion strains, locus YNL233W, strain BNI4, hits give low values 1.05 | S. cerevisiae deletion strains, locus YNL250W, strain rad50, hits give low values 1.07 | S. cerevisiae deletion strains, locus YNL271C, strain bni1, hits give low values 1.02 | S. cerevisiae deletion strains, locus YNL298W, strain CLA4, hits give low values 1.01 | S. cerevisiae deletion strains, locus YNL307C, strain MCK1, hits give low values 1.03 | S. cerevisiae deletion strains, locus YNR052C, strain pop2, hits give low values 1.04 | S. cerevisiae deletion strains, locus YOL006C, strain TOP1, hits give low values 1.1 | S. cerevisiae deletion strains, locus YOL012C, strain htz1 1.02 | S. cerevisiae deletion strains, locus YOL147C, strain pex11, hits give low values 1.01 | S. cerevisiae deletion strains, locus YOR061W, strain CKA2, hits give low values 1.02 | S. cerevisiae deletion strains, locus YOR069W, strain VPS5, hits give low values 1.02 | S. cerevisiae deletion strains, locus YOR136W, strain idh2, hits give low values 1.02 | S. cerevisiae deletion strains, locus YOR144C, strain elg1, hits give low values 1.02 | S. cerevisiae deletion strains, locus YOR184W, strain ser1, hits give low values 1 | [7] 1 | S. cerevisiae deletion strains, locus YOR316C, strain cot1, hits give low values 1.03 | S. cerevisiae deletion strains, locus YPL055C, strain LGE1, hits give low values 1.05 | [8] 0.999 | S. cerevisiae deletion strains, locus YPR119W, strain clb2, hits give low values 1.02 | S. cerevisiae deletion strains, locus YPR141C, strain kar3, hits give low values 1.03 | S. cerevisiae deletion strains, locus YPR163C, strain tif3, hits give low values 1.02 | S. cerevisiae deletion strains, locus YPR167C, strain met16, hits give low values 1.02 | S. cerevisiae deletion strains, strain wtn01, hits give low values 1.02 | S. cerevisiae strains, strain wild type, hits give low values 1.03
